Assay outcomes as filed in PubChem BioAssay.
Rows were chosen to be rich in hits. Some 2.3% of all compounds tested hit in one or more screens of this group.
NTR1 ag: NTR1 (human) agonism; activation, % at 20 µM; hit rate 0.17% among 330,000; AID 493036; NTR1-U2OS beta-arrestin-GFP spot imaging, agonist mode; P30989;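 active = activation at or above 40% of the spot to cytoplasm intensity ratio, with at least 20 cells analyzed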;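 also: 0% = DMSO without peptide and 100% = 100 nM NTR1 peptide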
Target sequence (P30989 whole entry, looked up): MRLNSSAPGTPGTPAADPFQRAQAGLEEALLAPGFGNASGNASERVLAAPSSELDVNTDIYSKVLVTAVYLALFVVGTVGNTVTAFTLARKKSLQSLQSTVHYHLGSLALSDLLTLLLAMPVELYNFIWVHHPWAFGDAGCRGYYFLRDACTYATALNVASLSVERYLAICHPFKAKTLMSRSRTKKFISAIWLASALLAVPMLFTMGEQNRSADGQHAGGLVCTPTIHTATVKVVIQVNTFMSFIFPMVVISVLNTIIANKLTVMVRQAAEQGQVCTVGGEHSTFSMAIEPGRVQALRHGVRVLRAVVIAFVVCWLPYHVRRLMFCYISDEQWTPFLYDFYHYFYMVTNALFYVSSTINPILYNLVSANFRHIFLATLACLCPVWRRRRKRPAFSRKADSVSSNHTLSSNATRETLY
ABHD5 PLIN5 PPI: ABHD5-PLIN5 protein interaction inhibition; Q00G26+Q8WTS1; Split G. princeps luciferase complementation, luminescence, 4 h; inhibition, % at 4 µM; hit rate 0.78% among 360,000; AID 602281;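 active = inhibition above the mean inhibition across every tested compound plus 3 SD, cut at about 22% in these data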;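 also: 0% = DMSO only wells and the 100% control is not disclosed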
Beta2AR agonist: activates human beta-2 adrenergic receptor causing internalization | Am2.2-beta2AR cells, FAP receptor internalization, flow cytometry | P07550 | response, % (test concentration not listed) | hit rate 0.43% among 340,000 | AID 504454;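 active = response above a set limit, near 3 SD of response in nonfluorescent compounds, cut at about 42% in these data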
m5-HT2A agonist: activates the mouse 5-HT2A serotonin receptor; P35363; CHO-K1 mHTR2A beta-arrestin complementation, luminescence; percent of 30 µM serotonin response; activation, % at 7.6 µM; hit rate 0.66% among 360,000;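 active = activation above a run cutoff, the mean activation of all tested compounds plus 3 SD, cut at about 14% in these data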;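 also: 0% = plate median of compound wells and 100% = 30 µM serotonin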
Exocytosis inh: lytic granule exocytosis inhibition. TALL-104 LAMP-1 surface exposure, flow cytometry; cells stimulated with thapsigargin and PMA. inhibition, % at 10 µM. hit rate 0.66% among 360,000;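 active = inhibition above about 55%, limit read from the data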
Granule exo CP1: lytic granule exocytosis inhibition; hit rate 11% among 1,500; inhibition, % at 10 µM; shares compounds with Exocytosis inh; TALL-104 cells, LAMP-1 externalization, flow cytometry; stimulated with PMA plus thapsigargin; in the data active = inhibition above about 60%;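 also: 0% = stimulated vehicle wells and 100% = unstimulated wells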
Starred values were filed as active, the others as inactive.

`O=C(NN1CCN(Cc2ccccc2)CC1)c1ccc(Cl)cc1` gave NTR1 ag 0, ABHD5 PLIN5 PPI -2, Beta2AR agonist -4, m5-HT2A agonist -5 and Exocytosis inh 0.
`O=C(Nc1ccc(N2CCN(c3ncccc3C(F)(F)F)CC2)nc1)c1cccs1` gave NTR1 ag 34, ABHD5 PLIN5 PPI 2, Beta2AR agonist 22, m5-HT2A agonist 2, Exocytosis inh 75* and Granule exo CP1 18.
CCOc1ccc(-c2nnc3ccc(SCC(=O)Nc4nc5ccccc5s4)nn23)cc1 was read as NTR1 ag 1, ABHD5 PLIN5 PPI -1, Beta2AR agonist 6, m5-HT2A agonist 2 and Exocytosis inh -1.
For CN(C)c1ccc(C(C(=O)NCC2CCCO2)N(C(=O)c2snc(C(N)=O)c2N)c2ccc3c(c2)OCO3)cc1 (configuration not stated) the results were NTR1 ag 1, ABHD5 PLIN5 PPI -5, Beta2AR agonist 1, m5-HT2A agonist -6, Exocytosis inh 72* and Granule exo CP1 -6.
`CCN(CC)CCCOC(=O)C1(c2ccccc2)CCCC1` gave NTR1 ag 0, ABHD5 PLIN5 PPI 6, Beta2AR agonist 0, m5-HT2A agonist -4 and Exocytosis inh 1.
For COC(=O)c1ccc(Cn2nnc3c(=O)[nH]c(C4CCCN(S(=O)(=O)c5ccccc5Cl)C4)nc32)cc1 (configuration not stated) the results were NTR1 ag 18, ABHD5 PLIN5 PPI 2, Beta2AR agonist 25, m5-HT2A agonist 2, Exocytosis inh 57* and Granule exo CP1 -8.
`COc1ccc(NC(=O)COc2ccccc2C(=O)NCC(c2ccccc2)N(C)C)cc1Cl` (configuration not stated) gave NTR1 ag -1, ABHD5 PLIN5 PPI -3, Beta2AR agonist -2, m5-HT2A agonist -3, Exocytosis inh 66* and Granule exo CP1 -12.
`Cc1ccc(NS(=O)(=O)c2ccc(-c3csc(C)n3)s2)c(C)c1` gave NTR1 ag 1, ABHD5 PLIN5 PPI -8, Beta2AR agonist 1, m5-HT2A agonist 4 and Exocytosis inh -15.
CCCn1nc2cc(C(=O)NCCCCc3ccccc3)ccc2c1OCC was read as NTR1 ag 5, ABHD5 PLIN5 PPI -3, Beta2AR agonist 0, m5-HT2A agonist -4, Exocytosis inh 87* and Granule exo CP1 -13.
For O=C1Nc2ccccc2/C1=C/c1cnc(-c2ccccc2)[nH]1 the results were NTR1 ag 6, ABHD5 PLIN5 PPI 2, Beta2AR agonist -11, m5-HT2A agonist 1 and Exocytosis inh 5.
Screening O=C(COC(=O)c1cc(Cl)ccc1O)NCC1CCCO1 (configuration not stated) returned NTR1 ag 5, ABHD5 PLIN5 PPI -10, Beta2AR agonist 1, m5-HT2A agonist 0 and Exocytosis inh 0.
Screening O=C1C2C3C=CC(C3)C2C(=O)N1c1ccccc1 (configuration not stated) returned NTR1 ag -2, ABHD5 PLIN5 PPI -1, Beta2AR agonist 0, m5-HT2A agonist -1 and Exocytosis inh 0.
`COc1ccccc1CC(=O)c1ccc(OCc2ccccc2)cc1` gave NTR1 ag 0, ABHD5 PLIN5 PPI -10, Beta2AR agonist -6, m5-HT2A agonist -3, Exocytosis inh 81* and Granule exo CP1 -9.
`OCc1ccccc1OCCCN1CCC(Cc2ccccc2)CC1` gave NTR1 ag -1, ABHD5 PLIN5 PPI -1, Beta2AR agonist 1, m5-HT2A agonist -11, Exocytosis inh 69* and Granule exo CP1 -11.
Screening COc1ccc(Cc2nnc(NC(=O)C3CCN(C(=O)c4ccco4)CC3)s2)cc1 returned NTR1 ag -1, ABHD5 PLIN5 PPI 3, Beta2AR agonist -4, m5-HT2A agonist 6, Exocytosis inh 57* and Granule exo CP1 -13.
O=C(O)c1ccc(NCCC2=CCCCC2)c([N+](=O)[O-])c1 was read as NTR1 ag 1, ABHD5 PLIN5 PPI 4, Beta2AR agonist 5, m5-HT2A agonist 0 and Exocytosis inh -1.
`CCOC(=O)[C@@H]1[C@H]2COc3ccccc3[C@@H]2N2C(=O)N(c3ccc(Cl)cc3)C(=O)[C@@]12C` gave NTR1 ag 1, ABHD5 PLIN5 PPI -4, Beta2AR agonist -11, m5-HT2A agonist -1, Exocytosis inh 116* and Granule exo CP1 -13.
Cc1ccnc(NS(=O)(=O)c2ccc(NC(=O)Cc3ccc(Br)cc3)cc2)n1 was read as NTR1 ag -2, ABHD5 PLIN5 PPI 4, Beta2AR agonist 5, m5-HT2A agonist 2 and Exocytosis inh 1.
Screening CN(C)CCC(=O)N1c2ccccc2Sc2ccc(C(F)(F)F)cc21 returned NTR1 ag -1, ABHD5 PLIN5 PPI 9, Beta2AR agonist -5, m5-HT2A agonist -5, Exocytosis inh 67* and Granule exo CP1 -13.
For Cc1cc(=O)oc2c(O)c(O)ccc12 the results were ABHD5 PLIN5 PPI 5, Beta2AR agonist -5, m5-HT2A agonist -3 and Exocytosis inh -4.
Screening C=CCn1c(SCC(C)=O)nc2scc(-c3ccc(C)o3)c2c1=O returned NTR1 ag 1, ABHD5 PLIN5 PPI 17, Beta2AR agonist 12, m5-HT2A agonist -2, Exocytosis inh 85* and Granule exo CP1 -10.
COCCCn1c(SCc2ccccc2)nc2cc(OC)c(OC)cc2c1=N was read as NTR1 ag 19, ABHD5 PLIN5 PPI 0, Beta2AR agonist 11, m5-HT2A agonist -8, Exocytosis inh 84* and Granule exo CP1 -13.
`O=c1cc(-c2ccccc2)nc2c(Cl)cc(Cl)cn12` gave ABHD5 PLIN5 PPI -4, m5-HT2A agonist -2 and Exocytosis inh 22.
For COc1cc2c(cc1NC(=O)CSc1nnc(COc3ccc(Cl)cc3)n1C)oc1ccccc12 the results were NTR1 ag 10, ABHD5 PLIN5 PPI -5, Beta2AR agonist 1, m5-HT2A agonist 2, Exocytosis inh 60* and Granule exo CP1 22.
For CC(=O)Nc1c(Br)cc2c(c1Br)Cc1cc([N+](=O)[O-])ccc1-2 the results were ABHD5 PLIN5 PPI -7, Beta2AR agonist 8, m5-HT2A agonist -4 and Exocytosis inh 2.
Cn1c(=N)n(CC(=O)c2ccc(Br)s2)c2ccccc21 was read as NTR1 ag -2, ABHD5 PLIN5 PPI 9, Beta2AR agonist 25, m5-HT2A agonist -7 and Exocytosis inh 0.
Cc1c(Cl)ccc2c(C(O)CBr)cc(-c3ccccc3)nc12 (configuration not stated) was read as ABHD5 PLIN5 PPI -10, Beta2AR agonist 7, m5-HT2A agonist 6, Exocytosis inh 64* and Granule exo CP1 -14.
